BioA inh = inhibitors of Mycobacterium tuberculosis BioA enzyme; hit rate 0.096% among 360,000; purified M. tuberculosis BioA enzyme, plate reader; inhibition, % at 9.99 µM; in the data active = inhibition above about 40%
BH1578 lux ind = induces V. cholerae light production without autoinducers. V. cholerae BH1578 lux reporter, luminescence, 6 h. activation, % at 18.7 µM. hit rate 0.16% among 350,000. AID 588436; in the data active = activation mostly above about 9.7%, no sharp cut-off
GDH-TPI counter-1 = inhibits GDH-TPI coupling enzymes, artifact for Mtb FBA screen. GDH-TPI coupled enzyme counterscreen, NADH absorbance. hit rate 1.2% among 360,000. inhibition, % at 4.8 µM; in the data active = inhibition above about 30%;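 also: 0% = DMSO wells and 100% = wells lacking the enzyme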
Mtb FBA inh = Mtb fructose-bisphosphate aldolase inhibition; purified M. tuberculosis FBA, fluorescence read-out; P9WQA3; AID 588726; inhibition, % at 1 µM; hit rate 2.3% among 360,000;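 also: 0% = vehicle and 100% = reference inhibitor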
Target sequence (P9WQA3 whole entry, looked up): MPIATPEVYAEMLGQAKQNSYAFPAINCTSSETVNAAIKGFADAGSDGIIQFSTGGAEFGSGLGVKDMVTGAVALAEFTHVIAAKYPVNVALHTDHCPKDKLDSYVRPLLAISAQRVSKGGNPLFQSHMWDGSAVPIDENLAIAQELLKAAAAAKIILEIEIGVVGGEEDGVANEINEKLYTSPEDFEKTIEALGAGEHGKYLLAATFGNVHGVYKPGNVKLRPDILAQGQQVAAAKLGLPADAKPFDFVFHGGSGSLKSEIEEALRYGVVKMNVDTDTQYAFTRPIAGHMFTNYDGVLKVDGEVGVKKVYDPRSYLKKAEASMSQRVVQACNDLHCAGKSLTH
Mtb FBA confirm = confirmation of M. tuberculosis fructose-bisphosphate aldolase inhibitors; shares compounds with Mtb FBA inh; purified M. tuberculosis FBA, fluorescence read-out; inhibition, % at 1 µM; hit rate 78% among 5,600; AID 651616;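 also: 0% = vehicle wells and 100% = reference inhibitor wells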
GDH-TPI counter-2 = GDH-TPI inhibition counter-screen for FBA inhibitors | shares compounds with Mtb FBA inh | GDH-TPI coupled enzyme counterscreen, fluorescence | inhibition, % at 1 µM | hit rate 81% among 5,600; in the data active = inhibition above about 10%
An asterisk follows results filed as active; ! = a repeat was not active. Rows were chosen to be rich in hits. Some 3% of all compounds tested hit in one or more screens of this group. Rule as the data show it, unless noted: active = inhibition above about 27%; inactive = the rest.

`CC1=CC(c2ccc(Cl)cc2)n2nc(NC(=O)CCCC(=O)O)nc2N1` (stereo unspecified) gave BH1578 lux ind -0.9, GDH-TPI counter-1 1.8, Mtb FBA inh 75.0*, Mtb FBA confirm 58.9* and GDH-TPI counter-2 45.1*.
Screening CC(=O)N1[C@@H]2c3ccc(-c4ccc(F)cc4)c(=O)n3C[C@H]1[C@H](CO)[C@H]2C(=O)N(C)C returned BioA inh -0.6.
Screening CC(=O)N1N=C(c2ccc(C)cc2)CC1c1ccco1 (stereo unspecified) returned BioA inh -2.5, BH1578 lux ind -0.3, GDH-TPI counter-1 5.0 and Mtb FBA inh 3.7.
CC(C)NC(=O)N(C)C[C@H]1OCCCC[C@@H](C)Oc2ccc(NC(=O)C3CCCCC3)cc2C(=O)N([C@@H](C)CO)C[C@H]1C was read as BioA inh -1.8.
CCN(c1ccccc1)S(=O)(=O)c1ccc2[nH]cc(C(=O)NCCOC)c(=O)c2c1 was read as BioA inh 0.2, BH1578 lux ind -1.0, GDH-TPI counter-1 15.4 and Mtb FBA inh 6.4.
Screening CCCCOC(=O)Nc1ccc2c(C)cc(=O)oc2c1 returned BH1578 lux ind inactive, GDH-TPI counter-1 16.5, Mtb FBA inh 83.8*, Mtb FBA confirm 6.8 and GDH-TPI counter-2 2.4.
`CCCC(=O)Nc1ccc2c(c1)OC[C@H](C)N(Cc1ccccn1)C[C@@H](C)[C@H](OC)CN(C)C2=O` gave BioA inh -2.0.
For CC(=O)C1=C(O)C(=Cc2ccccc2)OC1=O the results were BioA inh 1.6, BH1578 lux ind inactive, GDH-TPI counter-1 25.7 and Mtb FBA inh 10.6.
Screening O=C(CCS(=O)(=O)c1ccc(Br)cc1)N1CCN(c2ccccc2)CC1 returned BioA inh -1.6, BH1578 lux ind -0.4, GDH-TPI counter-1 5.9, Mtb FBA inh 73.2*, Mtb FBA confirm 68.8* and GDH-TPI counter-2 62.4*.
`Cc1oc2c(CN3CCCC3)c(O)ccc2c(=O)c1-c1ccc(Br)cc1` gave BioA inh 29.9, BH1578 lux ind 3.3, GDH-TPI counter-1 7.0, Mtb FBA inh 89.0*, Mtb FBA confirm active and GDH-TPI counter-2 active.
For Cc1cc2c(c(N)n1)c(=O)oc1ccccc12 the results were BioA inh -1.5, BH1578 lux ind inactive, GDH-TPI counter-1 17.9, Mtb FBA inh 39.8*, Mtb FBA confirm -0.4 and GDH-TPI counter-2 -0.5.
CCC1CC2(C)NC(=O)c3c(sc4c3CC(C)(C)OC4)N2C1=O (stereo unspecified) was read as BioA inh -4.4, BH1578 lux ind inactive, GDH-TPI counter-1 9.8, Mtb FBA inh 39.1*, Mtb FBA confirm 175.4* and GDH-TPI counter-2 111.8*.
`COC(=O)c1cn(C[C@H](Cc2ccccc2)NC(=O)Nc2ccccc2)nn1` gave BioA inh -0.2.
Screening C(=C\c1ccc2nncn2c1)/c1ccccc1 returned BioA inh 0.5, BH1578 lux ind -0.2, GDH-TPI counter-1 12.8, Mtb FBA inh 50.3*, Mtb FBA confirm 11.3 and GDH-TPI counter-2 -2.8.
Cc1ccccc1N(CC(=O)NC1CCCC1)C(=O)C1(C)CC(=O)N=C2C=CC=CN21 (stereo unspecified) was read as BioA inh -0.3, BH1578 lux ind -0.4, GDH-TPI counter-1 12.4, Mtb FBA inh 73.9*, Mtb FBA confirm 104.2* and GDH-TPI counter-2 94.1*.
Screening Cc1ccccc1-c1nc(NCCN(C)C)nc2ccsc12 returned BioA inh -0.3, BH1578 lux ind -0.6, GDH-TPI counter-1 3.1 and Mtb FBA inh 2.7.
For COc1ccc(CNC(=O)C2Cc3c(-c4ccccc4)ccnc3O2)cc1OC (stereo unspecified) the results were BioA inh 0.7, BH1578 lux ind -0.8, GDH-TPI counter-1 4.6 and Mtb FBA inh 1.0.
`CCN(CC)C(=O)c1cc2c(=O)n3cccc(C)c3nc2n1C` gave BioA inh 1.2, BH1578 lux ind -0.3, GDH-TPI counter-1 21.4, Mtb FBA inh 56.9*, Mtb FBA confirm 122.4* and GDH-TPI counter-2 106.8*.
Screening O=C1O[C@@H](c2ccccc2)[C@@H](c2ccccc2)N2[C@@H](c3ccc(O)cc3)[C@]3(C(=O)Nc4ccc(C#CC5(O)CCCCCC5)cc43)[C@@H](C(=O)NC[C@H](O)c3ccccc3)[C@H]12 returned BioA inh -0.1.
`Cn1c(=O)c(-c2ccccc2)nc2ccccc21` gave BioA inh 1.2, BH1578 lux ind inactive, GDH-TPI counter-1 9.6, Mtb FBA inh 44.4*, Mtb FBA confirm 58.8* and GDH-TPI counter-2 38.9*.
`CN1C(=O)c2cc(NC(=O)c3ccno3)ccc2OC[C@H]2O[C@@H](CC(=O)NCC3CC3)CC[C@@H]21` gave BioA inh -1.7.
`Cc1ccc2c(c1)c1c3n2CCNC3CCC1` (stereo unspecified) gave BioA inh -0.2, BH1578 lux ind -0.7, GDH-TPI counter-1 -1.4, Mtb FBA inh 81.2*!, Mtb FBA confirm 44.1* and GDH-TPI counter-2 36.5*.
Screening O=C(Oc1ccc2c(=O)c(Oc3ccc4ccccc4c3)coc2c1)c1ccco1 returned BioA inh 4.5, BH1578 lux ind -0.3, GDH-TPI counter-1 -9.8, Mtb FBA inh 39.7*, Mtb FBA confirm 42.1* and GDH-TPI counter-2 35.3*.
Screening CN1C2CCC1/C(=C\c1ccccc1)C(=O)/C2=C\c1ccccc1 returned BioA inh 0.6, BH1578 lux ind inactive, GDH-TPI counter-1 29.6 and Mtb FBA inh -2.4.
For CO[C@H]1CN(C)C(=O)c2ccc(NS(C)(=O)=O)cc2OC[C@@H](C)N(C(=O)C2CCC2)C[C@H]1C the results were BioA inh 7.9.
`COC(=O)c1cccc(Cn2c(Cl)c(/C=N/Nc3ccccc3C)sc2=O)c1` gave BioA inh -2.4, BH1578 lux ind inactive, GDH-TPI counter-1 16.5 and Mtb FBA inh -2.0.
COc1ccc(-c2cn3cc(C)ccc3n2)cc1Br was read as BH1578 lux ind -1.9, GDH-TPI counter-1 11.4, Mtb FBA inh 30.0*, Mtb FBA confirm 130.0* and GDH-TPI counter-2 109.3*.
Cc1noc(C)c1NC(=O)N[C@H]1CC[C@H](CC(=O)Nc2ccc(-c3ccccc3)cc2)O[C@@H]1CO was read as BioA inh 0.8.
`CCNC(=O)c1c(O)c2ccccc2[nH]c1=O` gave BioA inh -0.5, BH1578 lux ind 1.4, GDH-TPI counter-1 1.7, Mtb FBA inh 48.5*, Mtb FBA confirm 180.5* and GDH-TPI counter-2 140.6*.
Nc1c(C(=O)NCc2ccccc2)c2nc3ccccc3nc2n1CCCN1CCOCC1 was read as BH1578 lux ind 1.9, GDH-TPI counter-1 7.8, Mtb FBA inh 58.4*, Mtb FBA confirm 146.2* and GDH-TPI counter-2 113.6*.
For CCn1c(=O)c2cc(C(=O)Nc3ccc(OC)cc3OC)sc2c2ccccc21 the results were BH1578 lux ind -3.7, GDH-TPI counter-1 0.3 and Mtb FBA inh -0.3.
`O=c1oc2ccc3ccccc3c2cc1-c1nc2ccccc2o1` gave BioA inh -2.8, BH1578 lux ind -5.3, GDH-TPI counter-1 7.9, Mtb FBA inh 46.5*, Mtb FBA confirm 73.3* and GDH-TPI counter-2 67.4*.
N#Cc1nc(-c2ccco2)oc1N1CCC(Cc2ccccc2)CC1 was read as BioA inh 2.5, BH1578 lux ind -0.3, GDH-TPI counter-1 6.4, Mtb FBA inh 29.5*, Mtb FBA confirm -2.1 and GDH-TPI counter-2 0.1.
